Assay results: PubChem BioAssay AID593 (National Center for Advancing Translational Sciences (NCATS), 2007)
The whole screen tested about 59,000 compounds, of which about 540 (0.92%) were called active. Not shown: some 33% with an inconclusive outcome. Rule as the data show it: active = max fluorescein-equivalent concentration above about 10 nM; inconclusive = between about 1.1 nM and that limit; inactive = weaker than that. The full list was thinned out, with actives kept by preference.

Experiment: qHTS Assay for Spectroscopic Profiling in Fluorescein Spectral Region
Conditions: Compound autofluorescence, 480/540 nm; max fluorescein-equivalent concentration: hits give high values; outcome: fluorescein-equivalent
Text: NIH Molecular Libraries Screening Centers Network [MLSCN]
NIH Chemical Genomics Center [NCGC]
Occasionally, the artifactual effect may originate from the compound's own spectral or other biophysical properties which generally tend to track its assay concentration. Pre-screening/profiling the library with respect to the compounds' spectral properties should help one exclude false positives early on. While the most informative fluorescent profiling data set is obtained by performing a full excitation and emission scan of each well by using a monochromator-based plate reader, such an approach is practical only on a very limited scale as scanning each well requires long time. An alternative approach, applied here, is to perform plate reader scans using selected excitation and emission wavelength pairs to generate a multidimensional relational database that correlates compound concentration and the respective relative fluorescence intensity at a given wavelength set. A standard curve of fluorescein present on each plate as six-point concentration series, was used to compute a normalized fluorescence response, termed dye-equivalent concentration, for each compound at each concentration.
NCGC Assay Protocol Summary:
100 mM Tris buffer, pH 8.0
The wells in columns 1 through 4 of a Kalypsys polypropylene 1536-well compound plate were filled with standard solutions of fluorophore corresponding to the spectral region of interest. Solutions of Fluorescein were placed in the following wells: Q1, R1: 3 mM, Q2, R2: 300 uM, Q3, R3: 30 uM, Q4, R4: zero (DMSO), S1, T1: 3 uM, S2, T2: 900 nM, S3, T3: 300 nM, S4, T4: zero (DMSO).
Six uL of buffer were dispensed to 1536-well Greiner black plates. Compounds and dye standards (23 nL) were transferred via Kalypsys PinTool. The plates were incubated for 15 min at room temperature, and then read on ViewLux (Perkin-Elmer) High-throughput CCD imager using 480 nm and 540 nm excitation and emission filter set.
Keywords: NIH Roadmap, MLSCN, MLI, MLSMR, qHTS, NCGC, Fluorescein, Fluorescent Profiling.

SMILES	max fluorescein-equivalent concentration
O=c1[nH]c(=O)n([C@H]2C[C@H](O)[C@H](CO)O2)cc1Br	inactive
CCOc1ccccc1Nc1nnc(SCC(=O)Nc2cc(C)on2)s1	inactive
CC(C)N(C(=O)COC(=O)c1ccccc1C(=O)N1CCN(c2ccc(F)cc2)CC1)C(C)C	inactive
CCN(CC)C(=O)C1CCC(C)(C(=O)O)C1(C)C (centres undefined)	inactive
Clc1ccc(C=Nc2ccc3c(c2)Cc2ccccc2-3)c(Cl)c1	inactive
Cc1cccn2c(=O)c3cc(C(=O)N4COCC4(C)C)n(C)c3nc12	inactive
CCn1c(COc2cccc(OC)c2)nnc1SCC(=O)N1CCOCC1	inactive
COc1ccc(C(=O)N/N=C2/C(=O)c3c(C)cc(C)cc3CC2(C)C)cc1	inactive
O=C(c1ccc([N+](=O)[O-])cc1)[C@@H](Br)[C@@H](Br)c1ccnc2ccccc12	inactive
CCn1c(COc2ccc(OC)cc2)nnc1SCC(=O)Nc1cc(OC)ccc1OC	inactive
Oc1ccccc1CNCc1ccccc1O	inactive
Cc1ccccc1-c1nc(N(C)Cc2ccco2)c2ccccc2n1	inactive
CCCCOc1ccccc1/C=c1/sc2nc(-c3oc4ccccc4c3C)nn2c1=O	inactive
Clc1ccc(C(c2ccc(Cl)cc2)n2cc[n+](C[C@@H](OCc3ccc(Cl)cc3Cl)c3ccc(Cl)cc3Cl)c2)cc1	inactive
CN(c1ccccc1)c1ccc(/C=c2\s/c(=C(/C#N)C(=O)C(C)(C)C)n(Cc3ccco3)c2=O)cc1	34 nM (active)
Cc1cc(C)c2[nH]c(=O)c(C(c3nnnn3Cc3ccc4c(c3)OCO4)N3CCCC3)cc2c1 (centres undefined)	inactive
CCn1c(Cc2ccccc2)nnc1SCC(=O)Nc1ccccc1	inactive
COc1cccc(NC(=O)CN(C)S(=O)(=O)c2ccc(C)cc2)c1	inactive
COCCn1c(=O)c(CCc2ccccc2)nc2cncnc21	inactive
O=c1cc(-c2ccc(O)c(O)c2)oc2cccc(O)c12	inactive
COc1ccc(C(c2nnnn2Cc2cccs2)N2CCN(c3ccccc3)CC2)cc1OC (centres undefined)	inactive
CCN1CCN(C(=O)CN(C)S(=O)(=O)c2ccc(OC)cc2)CC1	inactive
C=CCn1c(COc2ccccc2C)nnc1SCC(=O)O	inactive

SMILES	max fluorescein-equivalent concentration
COc1ccccc1N1CCN(c2nc3ccccc3n3nnnc23)CC1	12 nM (active)
COc1ccc(-c2nc3cnc(Oc4ccccc4)nc3n(Cc3cccs3)c2=O)cc1	inactive
Cc1cccc2cc(C#N)c(N3CCCC3)nc12	inactive
CN1CCN(c2ccc(NC(=O)COc3ccc(Cl)cc3Cl)cc2)CC1	inactive
COc1ccc(C(=O)N2CCC[C@@]3(CCN(C(=O)NC(C)C)C3)C2)cc1	inactive
COc1ccc(-c2cc(C(F)(F)F)nc(SCCC(=O)NCc3ccco3)n2)cc1	inactive
CCCn1c(SCC(=O)Nc2cccc(C(=O)OCC)c2)nnc1-c1ccoc1C	inactive
O=c1[nH]nc(CSCc2ccccc2Cl)[nH]1	inactive
COC(=O)c1c(NC(=O)CSc2nc3c(c(=O)n(C)c(=O)n3C)n2C(C)C)sc(C)c1C	inactive
COc1ccc(OC)c(S(=O)(=O)Nc2ccccc2F)c1	inactive
O=c1c(-c2ccc(F)cc2)nc2cnc(N3CCNCC3)nc2n1Cc1cccs1	inactive
CC(C)c1nc2oc3c(N4CCN(C)CC4)ncnc3c2c2c1CCC2	inactive
Cc1ccc(C(=O)CSc2nc3ccccc3c(=O)n2N)o1	inactive
O=CN1CCN(C2CC(=O)N(c3ccc4c(c3)OCO4)C2=O)CC1 (centres undefined)	inactive
C/C=C1\C(=O)C[C@@H]2[C@@H]3CCC4=CC(=O)CC[C@@]4(C)[C@H]3CC[C@@]12C	inactive
CNC(=O)c1cc2c(ccc3ccccc32)oc1=N	inactive
COc1ccc2nc(NC3=NCN(CC4CCCO4)CN3)nc(C)c2c1 (centres undefined)	inactive
O=C(O)[C@H](CCc1ccccn1)c1ccccc1	inactive
O=C(O)[C@@H](S)[C@H](S)C(=O)O	inactive
CC(=O)c1cc2c(cc1N)OCO2	inactive
Cc1ccc(C)c(NC(=O)C2CC(=O)N(C(C)C)C2)c1 (centres undefined)	inactive
NC(=O)C1CCN(C(=O)c2ccc(C(F)(F)F)cc2)CC1	inactive
C[C@H]1O[C@@H](CC(=O)O)Cc2c1c(O)c1c(O)cc(-c3cc(=O)c4c(=O)c5c(c(=O)c=4c3=O)C[C@H](CC(=O)O)O[C@@H]5C)c(O)c1c2O	inactive

SMILES	max fluorescein-equivalent concentration
CCOC(=O)c1csc(NC(=O)c2ccc(S(=O)(=O)N3CCCC3)cc2)n1	inactive
CCc1ccc2oc(-c3ccc(N)cc3)nc2c1	inactive
Fc1ccccc1CCNc1nnnn1-c1ccccc1	inactive
CCOc1ccc2cc(C#N)c(SCC(=O)OC)nc2c1	inactive
CCOC(=O)c1sc(NC(=O)c2cc(S(=O)(=O)N3CCOCC3)ccc2C)nc1C	inactive
Cc1ccc(CC2CC(=O)N(c3ccc4c(c3)OCCO4)C2=O)cc1 (centres undefined)	inactive
CN1CCN(CC(=O)C23CC4CC(CC(C4)C2)C3)CC1	inactive
CC(=O)c1ccc(NC(=O)N[C@@H](Cc2ccccc2)C(=O)O)cc1	inactive
CCn1c(=N)c(C(=O)NCCCOC)cc2c(=O)n3cccc(C)c3nc21	inactive
O=C(Nc1ccccc1F)C1C2C=CC3(O2)C1C(=O)N(c1cccnc1)C3C(=O)NC1CCCCC1 (centres undefined)	inactive
O=S(=O)(Nc1ccc2nc(-c3ccco3)[nH]c2c1)c1ccccc1	inactive
Cc1cc2c(cc1C)NC1=C(N2)O[C@H](c2c[nH]c3ccc(COc4ccccc4)cc23)C1=O	inactive
c1ccc(CSCCc2ccncc2)cc1	inactive
COc1ccc(C2C3=C(CC(C)(C)CC3=O)Oc3ncn4nc(-c5cccnc5)nc4c32)cc1OC (centres undefined)	inactive
CCOC(=O)C1(Cc2ccc(O)cc2)NC(c2ccccc2F)C2C(=O)N(C)C(=O)C21 (centres undefined)	inactive
COCCn1nnnc1C(c1ccccc1Cl)N1CCN(c2ccccc2OC)CC1 (centres undefined)	inactive
COC(=O)C(C)N(C#N)c1nc(C)nc(C)n1 (centres undefined)	inactive
Oc1ccc2ccccc2c1C=NCc1c(O)ccc2ccccc12	inactive
CCC1CCCCN1C(=O)Nc1cccc(NC(=O)N2CCCCC2CC)c1 (centres undefined)	inactive
CC(=O)c1cc(C#N)c(SCC(=O)C(C)(C)C)nc1C	inactive
COC(=O)C1=C(C)OC(N)=C(C#N)C1c1cc(OC)ccc1OC (centres undefined)	inactive
Cc1cc(C)c2cc(CN(Cc3cccs3)Cc3nnnn3CC3CCCO3)c(=O)[nH]c2c1 (centres undefined)	inactive
O=c1[nH]c(-c2ccccc2)c(-c2ccccc2)[nH]1	inactive
